Sampled rows, rich in hits. Any-hit rate of the full collection: about 28%.
PLK1 kinase inh – PLK1 (human) kinase inhibition; P53350; recombinant PLK1 kinase, TR-FRET peptide phosphorylation; inhibition, % at 10 µM; hit rate 0.53% among 97,000;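 active = inhibition of 50% or more in the single-concentration screen; inactive = inhibition below 50%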;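 also: 0% = DMSO max control and 100% = H-89 dihydrochloride min control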
CYP2C9 inhib – inhibitors of human CYP2C9; P11712; CYP2C9 Supersomes, luciferin-H conversion, luminescence; inhibition, % at 5 µM; hit rate 20% among 96,000; AID 777;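 active = blocking of liver enzyme CYP2C9 beyond about 50% at 5 µM, limit read from the data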
Plk1 PBD FP – Plk1 (human) PBD binding inhibition | Plk1 PBD phosphopeptide binding, fluorescence polarization | inhibition, %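 (tested at about 20 µM)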 | hit rate 0.13% among 97,000; in the data active = inhibition above about 34%, passing the limit was not always enough
CYP2C19 inhib – blocks human cytochrome P450 2C19. P33261. hit rate 21% among 96,000. CYP2C19 Supersomes, luciferin-H EGE luminescence, 30 min. inhibition, % at 5 µM;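 active = CYP2C19 inhibition above a set limit at 5 µM in the primary screen, cut at about 50% in these data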;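 also: plate controls were negative control wells for no effect and 2.5 mM tranylcypromine positive control for full effect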
Target sequence (P33261 whole entry, looked up): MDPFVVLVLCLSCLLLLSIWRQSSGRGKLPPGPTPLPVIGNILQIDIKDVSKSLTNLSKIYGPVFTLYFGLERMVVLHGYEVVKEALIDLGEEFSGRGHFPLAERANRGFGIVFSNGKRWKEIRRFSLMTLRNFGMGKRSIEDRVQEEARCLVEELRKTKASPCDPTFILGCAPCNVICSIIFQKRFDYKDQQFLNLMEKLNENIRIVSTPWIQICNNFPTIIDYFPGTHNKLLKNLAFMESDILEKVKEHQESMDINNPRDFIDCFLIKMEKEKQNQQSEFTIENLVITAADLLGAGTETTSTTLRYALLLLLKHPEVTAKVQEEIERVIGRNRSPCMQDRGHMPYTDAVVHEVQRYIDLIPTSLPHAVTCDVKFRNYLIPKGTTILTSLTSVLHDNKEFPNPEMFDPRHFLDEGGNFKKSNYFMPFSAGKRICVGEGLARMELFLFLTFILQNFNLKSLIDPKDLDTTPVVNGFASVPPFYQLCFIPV
CYP2C9 activ – increases human cytochrome P450 2C9 activity; P11712; recombinant CYP2C9, luciferin-H conversion, luminescence; active compounds read high; factor 1 = untreated enzyme, 0 = blocked; activation factor at 5 µM; hit rate 1.4% among 96,000;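 active = activation factor of 2 or more for CYP2C9 at a 5 µM dose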;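 also: 0 = sulfaphenazole-blocked wells and 1 = vehicle-only wells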
CYP2C19 activ – activators of human cytochrome P450 2C19; P33261; recombinant CYP2C19, luciferin-H EGE luminescence; active compounds read high; 0 = fully inhibited enzyme, 1 = untreated enzyme; activation factor at 5 µM; 96,000 tested, under 10 active; AID 1025;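 active = activation factor of at least 2 at 5 µM in the primary screen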;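 also: 0 = wells with 2.5 mM tranylcypromine and 1 = vehicle-only wells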
* marks the source's active call; other numbers are inactive results; · = not tested or not shown.

SMILES	PLK1 kinase inh	CYP2C9 inhib	Plk1 PBD FP	CYP2C19 inhib	CYP2C9 activ	CYP2C19 activ
COc1ccc(C(=O)Cc2ccc(OC)c(OC)c2)c(OC)c1	-14	9	7	99*	0.9	0
CCOC(=O)N1CCN(c2ncnc3c2[nH]c2ccc(OC)cc23)CC1	-6	39	-5	56*	0.6	0.4
O=C(NC12CC3CC(CC(C3)C1)C2)N1CCC(O)(c2ccc3c(c2)OCO3)CC1	-3	-5	10	43	1.1	0.6
CCn1c(SCC(=O)N2CCC(C(N)=O)(N3CCCCC3)CC2)nnc1-c1ccccc1	-5	·	15	·	·	·
COc1ccc(NC(=O)C2CCCN(S(=O)(=O)c3cnc[nH]3)C2)cc1 (centres undefined)	-11	62*	13	37	0.4	0.6
O=C1N[C@@H](Cc2ccccc2)C(=O)N1CCN1CCOCC1	-6	-26	8	4	1.3	1
CCn1c(SCC(=O)N2c3ccccc3Sc3ccccc32)nnc1-c1ccco1	-5	83*	-17	89*	0.2	0.1
O=C(Cc1cccs1)N1CCC(c2nc3c(nnn3Cc3ccccc3Cl)c(=O)[nH]2)CC1	-1	100*	-8	79*	0	0.2
Cc1cc(C)nc(SCCS(=O)Cc2ccc(Cl)cc2)n1 (centres undefined)	-10	22	17	81*	0.8	0.2
Cn1c(=O)c2c(nc(-n3ccnc3)n2Cc2ccccc2)n(C)c1=O	7	0	8	4	1	1
N#CCCN1CCn2c1nc1ccccc12	-5	-22	-39	12	1.2	0.9
COc1cc(CNCc2ccccn2)ccc1OCC(N)=O	-3	-3	-25	8	1	0.9
CCOc1cccc(N2C(=O)CC(n3cnc4ccccc43)C2=O)c1 (centres undefined)	-11	-6	4	4	1.1	1
CCCCOC(=O)CCc1nc2ccccc2[nH]1	-22	-6	0	50*	1.1	0.5
C=CCn1c(SCc2ccc(OC)cc2)nnc1-c1cccnc1	-6	46	29	77*	0.5	0.2
N#CCC(=O)Nc1ncn(Cc2ccccc2Cl)n1	-14	-6	21	-1	1.1	1
CC1=Nc2ccccc2/C1=C\c1nc(-c2ccc(F)cc2)oc1O	-12	8	-37	-8	0.9	1.1
COc1cccc(NC(=O)Cc2cccs2)c1	-3	21	-15	51*	0.8	0.5
CCc1nnc(NC(=O)CCC(=O)N2CCN(c3ccccn3)CC2)s1	-11	-9	9	0	1.1	1
COc1ccccc1OCc1nnc(SCC(=O)Nc2ccc(C)cc2)n1C	-2	-104	-23	48	2*	0.5
Cc1nc2c(C(=O)NCc3ccc4c(c3)OCO4)c[nH]n2c(=O)c1Cl	-6	77*	0	-12	0.2	1.1
c1ccc2c(CCNc3ncnc4nc[nH]c34)c[nH]c2c1	·	-41	·	83*	1.4	0.2
O=C(CNC(=O)c1ccco1)OCC(=O)c1ccc2ccccc2c1	-8	1	-23	-6	1	1.1
Cc1cccn2c(=O)c3cc(C#N)c(=NC(=O)c4ccncc4)n(CCCOC(C)C)c3nc12	-14	87*	5	94*	0.1	0.1
CCOC(=O)C1CCN(C(=O)c2ccccc2Oc2ccccc2)CC1	-12	92*	-10	85*	0.1	0.2
SMILES	PLK1 kinase inh	CYP2C9 inhib	Plk1 PBD FP	CYP2C19 inhib	CYP2C9 activ	CYP2C19 activ
CC(=NCCc1ccccc1)C1=C(O)COC1=O	-18	9	-10	27	0.9	0.7
CCn1c(=O)cc(OCC(=O)Nc2ccccc2C#N)c2ccccc21	-2	41	17	30	0.6	0.7
CS(=O)(=O)N(CC(=O)N1CCc2ccccc2C1)c1ccc2c(c1)OCO2	-4	24	-17	88*	0.8	0.1
C=CCOc1cccc(C2C(C(=O)c3ccco3)=C(O)C(=O)N2Cc2ccncc2)c1 (centres undefined)	-13	84*	9	26	0.2	0.7
COC(=O)C1=C(C)N=C2SC(C#N)=C(N)N2C1c1cccc(OC)c1 (centres undefined)	-13	92*	-5	96*	0.1	0
CN1CCN(C(=O)c2ccccc2-c2nc(-c3ccccc3)no2)CC1	-5	71*	-27	28	0.3	0.7
COc1ccc(C(=O)Oc2ccc(=O)n(-c3ccccc3)n2)cc1	-8	3	-28	-9	1	1.1
O=C(O)CCN1C(=O)c2ccccc2C1=O	-3	28	-10	-8	0.7	1.1
O=C(COc1ccc(Cl)cc1Cl)Nc1ccc(Cl)cn1	·	14	·	58*	0.9	0.4
c1ccc2c(c1)OCC(c1csc3ncnc(N4CCCC4)c13)O2 (centres undefined)	-6	94*	-9	99*	0.1	0
C=CCN(CC=C)C(=O)Nc1cc(Cl)ccc1OC	-10	-172	8	85*	2.7*	0.1
COC(=O)CSC1=C(C#N)C(=O)NC(c2ccccc2)S1 (centres undefined)	-7	92*	4	58*	0.1	0.4
CC(NC(=O)C(Cc1ccccc1)NC(=O)c1ccccc1)C(=O)O (centres undefined)	-11	10	-8	-3	0.9	1
CCSc1nnc(-c2ccccc2NC(=O)CC)c(=O)[nH]1	-14	25	2	-13	0.8	1.1
COc1ccccc1NC(=S)NCc1ccco1	-5	-34	12	64*	1.3	0.4
COc1ccc(C(=O)N[C@H](C(=O)NCC2CCCCC2)C(C)C)cc1	-3	26	-22	26	0.7	0.7
O=C(COc1ccccc1CNCc1ccccc1)Nc1ccccc1	1	45	-1	93*	0.6	0.1
CCCc1cc2c(cc1NC(=O)c1ccccc1C)OCO2	-6	28	4	95*	0.7	0
COc1cc2c(cc1OC)CN(C(=O)c1ccc(OC)c(S(=O)(=O)N3CCOCC3)c1)CC2	-2	21	-7	7	0.8	0.9
Cc1nc(N2CCN(S(=O)(=O)c3ccccc3)CC2)c2cc(-c3ccccc3)sc2n1	-3	53*	18	8	0.5	0.9
CCC1CC(CSc2ncn[nH]2)OC1=O (centres undefined)	-8	13	-4	6	0.9	0.9
Nc1c(S(=O)(=O)c2ccccc2)c2nc3ccccc3nc2n1/N=C/c1cccc(O)c1	6	31	7	10	0.7	0.9
